Source: PubChem BioAssay (several laboratories)
bCat KO growth = beta-catenin-lacking colon tumor cell growth suppression | HCT116 beta-catenin knockout viability, CellTiter-Glo, 60 h; stronger effect = lower value | viability, % at 10 µM | 140,000 compounds, 1.5% hits | AID 818;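 active = viability at or under a set limit, the compound median less 4 SD, cut at about 6% in these data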;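 also: 0% = Hyamine 1622 control at 20 µM and 100% = untreated cell control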
INS promoter inh = TRM-6 insulin promoter activity inhibition; TRM-6 cells (human fetal islet line), insulin promoter-eGFP reporter, imaging; reporter expression induced with tamoxifen; inhibition, % at 2 µM; 130,000 compounds, 0.9% hits; AID 1273;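 active = inhibition above the mean plus 3 SD, with well images judged a real hit on visual review, cut at about 60% in these data, passing the limit was not always enough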
PTEN del growth = PTEN-deleted cell growth suppression; HCT116 PTEN-null viability, CellTiter-Glo, 60 h; stronger effect = lower value; viability, % at 10 µM; 140,000 compounds, 1.2% hits; AID 827;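 active = viability at or below a set limit, 4 SD under the median of all tested compounds, cut at about 3.7% in these data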;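 also: PTEN knockout HCT116 line with beta catenin targeted HCT116 as companion control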
ROMK mod = modulators of human ROMK potassium channel | Tet-inducible ROMK, thallium flux fluorescence; actives lie on both sides | 130,000 compounds, 2% hits | AID 1918 | P48048 | B-score at 10 µM;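 active = signal ratio slope over the read window, or its plate-corrected B-score, at least 3 SD from the plate mean, either direction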;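 also: B-score of the F/F0 ratio slope over 7 to 12 s after thallium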
p97 ATPase inh = human p97 ATPase inhibition; P55072; recombinant p97 ATPase, Kinase-Glo ATP luminescence, 3 h; inhibition, % at 8 µM; 220,000 compounds, 0.42% hits; AID 1481; in the data active = inhibition above about 15%;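 also: 0% = DMSO vehicle and 100% = wells lacking enzyme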
Target sequence (P55072 whole entry, looked up): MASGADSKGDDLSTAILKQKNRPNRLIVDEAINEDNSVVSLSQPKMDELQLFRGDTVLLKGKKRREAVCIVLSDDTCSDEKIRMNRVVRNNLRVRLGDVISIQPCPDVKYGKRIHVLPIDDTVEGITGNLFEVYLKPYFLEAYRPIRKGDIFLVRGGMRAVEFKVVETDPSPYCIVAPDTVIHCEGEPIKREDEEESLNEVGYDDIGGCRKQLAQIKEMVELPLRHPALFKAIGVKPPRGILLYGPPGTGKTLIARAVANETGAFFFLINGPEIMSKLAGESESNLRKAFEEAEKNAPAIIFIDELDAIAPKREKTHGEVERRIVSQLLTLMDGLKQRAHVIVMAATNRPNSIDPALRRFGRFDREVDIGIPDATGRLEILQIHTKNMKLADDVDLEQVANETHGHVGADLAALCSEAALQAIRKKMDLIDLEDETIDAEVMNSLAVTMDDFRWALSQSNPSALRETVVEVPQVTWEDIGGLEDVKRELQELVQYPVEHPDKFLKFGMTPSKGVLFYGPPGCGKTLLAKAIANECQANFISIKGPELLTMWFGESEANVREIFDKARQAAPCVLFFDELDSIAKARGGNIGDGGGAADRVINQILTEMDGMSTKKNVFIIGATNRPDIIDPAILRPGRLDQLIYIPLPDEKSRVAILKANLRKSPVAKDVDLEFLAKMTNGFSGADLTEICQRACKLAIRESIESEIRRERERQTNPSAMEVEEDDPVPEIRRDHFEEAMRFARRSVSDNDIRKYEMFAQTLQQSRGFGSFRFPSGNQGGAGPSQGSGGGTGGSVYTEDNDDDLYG
Lmaj promast = Leishmania major promastigote growth inhibition; 200,000 compounds, 9% hits; inhibition, % at 10 µM; Leishmania major promastigotes, resazurin fluorescence viability; in the data active = inhibition above about 50%;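 also: promastigotes grown with compound for 44 hours at 28 °C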
Starred values were filed as active, the others as inactive; · = not tested or not shown. Rows were chosen to be rich in hits. Some 10% of all compounds tested hit in one or more screens of this group.

SMILES	bCat KO growth	INS promoter inh	PTEN del growth	ROMK mod	p97 ATPase inh	Lmaj promast
Cc1ccc(C)c2[nH]c(=O)c(C(c3nnnn3C(C)(C)C)N3CC=C(c4ccc(F)cc4)CC3)cc12 (centres undefined)	66	-4	67	-0.84	5	97*
CC/C(=N\NC(=O)c1ccc2c(c1)OCO2)C12CC3CC(CC(C3)C1)C2	92	33	80	0.49	-3	99*
Cn1c(COc2ccccc2)nnc1SCC(=O)NNC(=O)C1CCCCC1	·	·	·	0.49	6	-6
COc1ccc2[nH]c(=O)c(CN(Cc3cccs3)C(=S)Nc3cccc(C)c3)cc2c1	62	30	63	0.073	3	100*
COc1ccc(C(=O)C2CCCN(Cc3c[nH]c4ccccc34)C2)c(OC)c1 (centres undefined)	·	·	·	-1.5	2	62*
Cc1c(/C=N/Nc2ccc(F)cc2)c(O)n(C)c(=O)c1C#N	·	·	·	-0.01	5	60*
Cc1ccc(-n2c(C)cc(C(=O)COc3c(CO)cc(F)cc3CO)c2C)cc1C	18	12	20	0.18	-9	19
O=C(N/N=C/c1ccc([N+](=O)[O-])s1)c1ccccc1	·	-57	·	-0.43	-1	100*
NNc1nc2ccc(F)cc2s1	86	-7	90	·	-7	96*
Cc1ccccc1-n1c(-c2ccc(Cl)cc2)cnc1SCC(=O)NC1CCS(=O)(=O)C1 (centres undefined)	76	17	76	0.88	5	18
N#CC(C(=O)NC1CCCCC1)=C1CCCCCC1	80	25	93	0.65	2	-2
CC(C)CCNC(=O)CCc1nnc(COc2ccccc2)o1	·	33	·	0.94	-1	-5
Cc1ccc2nc(CSc3nnc4ccccn34)cc(=O)n2c1	·	-42	·	1.7	4	-5
Cc1ccccc1SC1CCN(Cc2nc(C3CC3)no2)CC1	·	33	·	0.45	3	16
O=C(c1ccc(Cn2c(=O)[nH]c3ccccc3c2=O)cc1)N1CCN(c2ccccn2)CC1	86	-100	76	·	-3	44
O=C(CSc1ncccn1)Nc1ccc2c(c1)CCC2	·	·	·	-0.31	5	·
O=C(c1ccc(S(=O)(=O)N2CCOCC2)cc1)N(c1cccc(Cl)c1)C1C=CS(=O)(=O)C1 (centres undefined)	·	-12	·	0.4	4	-5
CCCCOc1ccc(C(O)(CCC)CCN2CCOCC2)cc1 (centres undefined)	64	-36	76	-1	-2	3
COc1ccc(C2SCCN2C(=S)Nc2ccc(F)cc2)cc1 (centres undefined)	80	·	75	-0.82	8	22
O=C(NCC1(c2ccccc2)CCCC1)c1ccccc1	83	25	85	-0.69	1	2
CN1CCN(c2nc3ccccc3nc2C(C#N)C(=O)OC2CCCCC2)CC1 (centres undefined)	52	·	50	-1.5	-1	90*
CCC(C)c1ccccc1NC(=O)COC(=O)CCc1cc(OC)c(OC)c(OC)c1 (centres undefined)	93	21	90	-0.18	-2	51*
CCOc1ccc(CN2CCN(Cc3cc4c(cc3Cl)OCO4)CC2CCO)cc1 (centres undefined)	·	·	·	·	1	·
COc1cccc(C(=O)Nc2sc3c(c2C#N)CCN(C(C)=O)C3)c1	·	-55	·	0.86	-6	-5
Cc1ccc(NC(=O)CSc2nnc(Cc3cccn3C)n2-c2ccc(F)cc2)c(C)c1	70	·	70	·	-7	62*
SMILES	bCat KO growth	INS promoter inh	PTEN del growth	ROMK mod	p97 ATPase inh	Lmaj promast
COc1ccc(/C=C/C(=O)c2cc(F)ccc2OC(=O)c2ccccc2C)cc1OC	2.2*	-18	2.1*	·	6	60*
CN(C)CC1CCCCC1OC(=O)c1ccc(Cl)cc1Cl (centres undefined)	91	40	90	-1.4	-2	2
COc1ccc(C(=O)/C=C/Sc2nc3ccccc3o2)cc1	·	·	·	·	6	·
Cc1ccccc1CSc1nc2n(n1)C(c1cccs1)C1=C(CCCC1=O)N2 (centres undefined)	32	0	28	0.52	-2	58*
CNC(=O)CN(c1ccc(F)cc1)S(=O)(=O)c1cc(C)ccc1OC	91	54	86	0.96	6	-3
NC(=S)N/N=C1/CCSc2ccc3ccccc3c21	·	·	·	-3.2*	-5	5
C#CC[N+](C)(C)C(C#Cc1ccccc1)CC=C (centres undefined)	79	2	88	·	-3	2
O=C(c1sc2ccccc2c1Cl)N(Cc1ccco1)C1CCS(=O)(=O)C1 (centres undefined)	87	-24	89	·	10	96*
O=c1c2ccccc2c(/C=N/c2ncn[nH]2)c(O)n1Cc1ccccc1	86	71*	71	·	-6	20
O=C(NCCc1c[nH]c2ccccc12)c1cc(S(=O)(=O)N2CCCCC2)ccc1N1CCOCC1	71	-14	71	0.69	-3	65*
O=c1[nH]c2cccnc2n1Cc1ccccc1	101	82*	97	0.69	4	-2
Cc1c(N2C(=O)/C(=C\c3ccc(N(C)C)cc3)N(C)C2=S)c(=O)n(-c2ccccc2)n1C	75	-139	79	-0.85	-6	4
CCOc1cc(CNCCN2CCOCC2)ccc1OCc1ccccc1Cl	·	·	·	-2	4	98*
O=C(Nc1nccs1)C1CCCN1S(=O)(=O)c1ccc(F)cc1 (centres undefined)	91	5	106	·	-3	-5
CC(C)Cn1c(/C=C/c2ccccc2)nc2ccccc21	59	-47	63	-1.8	-2	46
Cc1noc(NS(=O)(=O)c2ccc(N/C=C/C(=O)c3ccc(F)cc3)cc2)c1C	·	21	·	·	-3	-8
CN1CCN(C(=S)NC(=O)c2ccc(C(C)(C)C)cc2)CC1	98	67*	105	1	1	-9
O=S(=O)(c1cccc(Cl)c1Cl)N1CCCCC1	80	19	78	-0.93	-3	1
Cn1c(=O)n(C)c2cc(S(=O)(=O)NCc3ccccc3)ccc21	85	·	83	·	-5	99*
CCN1C(=O)C(CC(=O)Nc2ccc(OC)cc2)N(CCCN2CCN(c3ccc(F)cc3)CC2)C1=S (centres undefined)	·	-50	·	-0.91	-6	73*
COC(=O)c1ccc(CSc2nc3ccccc3c(=O)n2-c2ccc(OC)c(OC)c2)o1	90	40	85	1.3	0	97*
O=C(N/N=C/c1ccc(O)cc1)c1cc(-c2ccc3c(c2)OCO3)n[nH]1	74	·	87	·	8	8
Oc1c(C(Nc2nc3ccccc3s2)c2ccco2)ccc2cccnc12 (centres undefined)	13	·	15	·	3	100*
COc1ccc(CN2CCN(S(=O)(=O)c3ccccc3)CC2)cc1Br	94	·	91	0.35	1	75*
CCN(CC)CCCN(C(=O)c1cccs1)c1nc(-c2ccc(OC)cc2)cs1	30	·	30	·	0	101*
Cc1ccc(-n2nc3cc(C)c(NC(=S)NC(=O)/C=C/c4ccco4)cc3n2)cc1	5.5*	23	6	·	4	2
COc1ccc(C(C)=O)cc1CSc1nc2ccccc2c(=O)n1-c1ccccc1	66	·	46	·	-7	0
